Measurements: the supplement of paper PMC7669877
± gives the uncertainty stated by the source.

tested on: Candidatus Liberibacter solanacearum in potato hairy roots; assay: relative CLso titer (% of untreated control); higher = less inhibition of bacterial titer; conditions: 10 µM; 72 h
Procedure: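 Primary screen of ~220 Spectrum collection (MicroSource) compounds at 10 µM (0.1% DMSO) on Candidatus Liberibacter solanacearum-infected potato hairy roots in multi-well plates (Gamborg B-5 medium, vacuum infiltrated, 21 °C, dark, 72 h). CLso titer was measured by qPCR of 16S rDNA normalised to potato RPL2 (2^-ddCq), pairwise-standardised against untreated controls, averaged over two biological replicates and expressed as % of untreated.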

Structure (SMILES)	relative CLso titer [%]
CCCCOc1cc(C(=O)NCCN(CC)CC)c2ccccc2n1	147 ± 76
CN(C)CCOC(c1ccc(Cl)cc1)c1ccccn1 (centres undefined)	35.2 ± 4.8
CS(=O)(=O)OCCCCOS(C)(=O)=O	66.9 ± 7.5
C#C[C@]1(O)CC[C@H]2[C@@H]3CCC4=Cc5oncc5C[C@]4(C)[C@H]3CC[C@@]21C	154 ± 40
CC1=C(/C=C/C(C)=C/C=C/C(C)=C/CO)C(C)(C)CCC1	195 ± 25
C[C@H]1c2cccc(O)c2C(=O)C2=C(O)[C@]3(O)C(=O)C(C(N)=O)=C(O)[C@@H](N(C)C)[C@@H]3[C@@H](O)[C@@H]21	125 ± 12
Oc1c(Cl)cc(Cl)cc1Sc1cc(Cl)cc(Cl)c1O	55.8 ± 6.5
Cc1cc(O)cc(C)c1Cl	30.8 ± 2.8
NS(=O)(=O)c1cc(C2(O)NC(=O)c3ccccc32)ccc1Cl (centres undefined)	58.5 ± 3.2
CC1=C(C(=O)O)N2C(=O)[C@@H](NC(=O)[C@H](N)c3ccc(O)cc3)[C@H]2SC1	49.7 ± 6.2
CC(=O)OCC1=C(C(=O)O)N2C(=O)[C@@H](NC(=O)CSc3ccncc3)[C@H]2SC1	70.6 ± 0.88
CN(C)CCOC(=O)C(c1ccccc1)C1(O)CCCC1 (centres undefined)	23.4 ± 4.1
COc1ccc2c3c1O[C@H]1C[C@@H](O)C=C[C@@]31CCN(C)C2	104 ± 28
CC1(C)OC(=O)NC1=O	65.8 ± 3.9
C[C@]12CCC(=O)C=C1CC[C@@H]1[C@@H]2[C@@H](O)C[C@@]2(C)[C@H]1CC[C@]2(O)C(=O)CO	94.9 ± 25
CCN(CC)C(=O)[C@@]1(c2ccccc2)C[C@H]1CN	48.9 ± 6
NC(=O)N1c2ccccc2C=Cc2ccccc21	58.7 ± 10

Structure (SMILES)	relative CLso titer [%]
C[C@H]1O[C@H](O[C@H]2[C@H](O)[C@@H](O)[C@@H](O[C@H]3[C@H](O)[C@@H](O)C(O)O[C@@H]3CO)O[C@@H]2CO)[C@H](O)[C@@H](O)[C@@H]1N[C@H]1C=C(CO)[C@@H](O)[C@H](O)[C@H]1O (some centres undefined)	135 ± 70
CN(C)[C@@H]1C(O)=C(C(N)=O)C(=O)[C@@]2(O)C(O)=C3C(=O)c4c(O)ccc(Cl)c4[C@@H](O)[C@H]3C[C@@H]12	173 ± 42
Cn1c([N+](=O)[O-])cnc1COC(N)=O	81.53 ± 0.13
C[C@@H]1O[C@@H]1P(=O)(O)O	155 ± 15
C[C@@](Cc1ccc(O)c(O)c1)(NN)C(=O)O	138.8 ± 1.3
CC(C)NCC(O)COc1ccc(CC(N)=O)cc1 (centres undefined)	106 ± 58
N=C(NCCCCCCNC(=N)NC(=N)Nc1ccc(Cl)cc1)NC(=N)Nc1ccc(Cl)cc1	89.5 ± 36
O=C(O)c1ccccc1C(=O)Nc1ccc(S(=O)(=O)Nc2nccs2)cc1	102 ± 3.3
C1CCN2C[C@@H]3C[C@@H](CN4CCCC[C@@H]34)[C@H]2C1	93.9 ± 8
Nc1ccc(S(=O)(=O)Nc2cnc3ccccc3n2)cc1	80.23 ± 0.64
CO[C@@]12[C@H](COC(N)=O)C3=C(C(=O)C(C)=C(N)C3=O)N1C[C@@H]1N[C@@H]12	85 ± 10
CNCCCN1c2ccccc2CCc2ccccc21	144 ± 1.5
O=C(c1ccc(OCCN2CCCCC2)cc1)c1c(-c2ccc(O)cc2)sc2cc(O)ccc12	93 ± 3.9
CC(=O)OCC(=O)[C@@]1(O)CC[C@H]2[C@@H]3CCC4=CC(=O)CC[C@]4(C)[C@H]3C(=O)C[C@@]21C	27.6 ± 3
CCn1nc(C(=O)O)c(=O)c2cc3c(cc21)OCO3	28.6 ± 0.62
CO/N=C(\C(=O)N[C@@H]1C(=O)N2C(C(=O)O)=C(COC(C)=O)CS[C@H]12)c1csc(N)n1	68.6 ± 14
Nc1ncn([C@@H]2O[C@H](CO)[C@@H](O)[C@H]2O)c(=O)n1	64.8 ± 5.8
